Bioassay records (PubChem)
A selection: hits, their analogues and other compounds. The true share with any hit is near 13%.
Shiga toxin inh: blocks Shiga toxin action in Vero cells | Vero cells, Shiga toxin protein synthesis inhibition reporter | inhibition, % at 38.7 µM | hit rate 9.2% among 290,000 | AID 2315; in the data active = inhibition mostly above about 28%, no sharp cut-off; inactive = mostly below about 43%; also: 0% is about no effect
HCV inh: inhibitors of hepatitis C virus infection; hit rate 3.4% among 340,000; AID 651820; Potency, µM (series often up to 41.8 µM), inactives show at the top dose activity change, negative = inhibition, usual class: inhibitors; Huh7.5.1 HCVcc-Cre infection, luciferase reporter, 44 h; active = well fitted inhibition curve with a large enough effect; inconclusive = small, poorly fitted or top-dose-only effect, or another doubt; inactive = no such curve, though single readings can be large or run the other way; also: potency is read from the fitted curve at half-maximal effect; % is scaled to controls: 0 for no effect and ±100 for the full control effect
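Seed cells (1,000/well) for 4 h; treat with compound and infect with HCVcc-Cre, moi about 0.5. Incubate 44 h, then detect luciferase activity.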
Cycloheximide cs: counter-screen for Shiga toxin inhibitors: cycloheximide protein synthesis inhibition. cell reporter, cycloheximide protein synthesis inhibition counterscreen. max response, %. hit rate 12% among 300,000; in the data active = max response mostly above about 13%, no sharp cut-off; inactive = mostly below about 14%; also: read at 38.3 µM for the half of the compounds with a filed dose; 0% is about no effect
LASV entry inh: inhibitors of Lassa virus binding or cell entry. Lassa virus pseudotype entry inhibition, cell reporter. Potency, µM (titrated, usually from 37.9 µM), for the others: at the top dose activity change, negative = inhibition, usual class: inhibitors. hit rate 1.2% among 300,000; calls by dose curve; tested in HEK293 cells; also: potency is read from the fitted curve at half-maximal effect; % is scaled to controls: 0 for no effect and ±100 for the full control effect; nearly all actives have a fitted effect of over 50% in size
FMDV inh: antivirals against foot and mouth disease virus; FMDV antiviral cell-based qHTS; Potency, µM (highest dose often 57.9 µM), inactives show at the top dose activity change, negative = inhibition, actives largely listed as inhibitors; hit rate 1.2% among 410,000; AID 1159524; calls by dose curve; tested in HEK293T cells; also: read-out not given here; potency is read from the fitted curve at half-maximal effect; % is scaled to controls: 0 for no effect and ±100 for the full control effect; nearly all actives have a fitted effect of over 45% in size
MARV entry inh: inhibitors of Marburg virus binding or cell entry; Marburg virus pseudotyped entry inhibition, cell reporter; Potency, µM (highest dose often 37.8 µM), for inactives: top-dose activity change, negative = inhibition, most hits filed as inhibitors; hit rate 1.8% among 300,000; AID 540276; calls by dose curve; tested in HEK293 cells; also: potency is read from the fitted curve at half-maximal effect; % is scaled to controls: 0 for no effect and ±100 for the full control effect
* hit, by the source's call; ? = inconclusive; . = not tested or not shown; + = active, no number; [ ] = another dose, or the depositor's remark.

SMILES	Shiga toxin inh	HCV inh	Cycloheximide cs	LASV entry inh	FMDV inh	MARV entry inh
O=C(O)CCc1ccc(-c2ccccc2)n1-c1cccc(O)c1	54*	9%	23*	2%	.	-1%
C1CCC(C(CC2CCCCN2)C2CCCCC2)CC1 (stereo not drawn)	-22	?	-8	18µM*	-25%	?
COc1cccc(NC(=O)c2ccc3c(c2)CCCC3)c1	73*	1%	49*	.	-2%	.
Brc1ccccc1-c1nnc(-c2cccnc2)o1	49*	-15%	30*	4%	60%	13%
COc1ccc(-c2nnc(SCC(N)=O)n2N)cc1	25	14%	1	-5%	19%	4%
O=C(O)c1cccc(Nc2ncnc3c2cnn3-c2ccccc2)c1	106*	6%	35*	?	46%	-18%
COCCNCCOc1ccc(C)cc1[N+](=O)[O-]	-3	-2%	23	0%[46.1 µM]	-8%	-13%[46.1 µM]
CCN(CC)CC(=O)Nc1ccc2c(c1)Nc1ccccc1CC2	33*	13µM*	21*	-14%	4%	?
COc1ccc2cc(/C=C/C(=O)c3ccco3)c(Cl)nc2c1	91	7%	38*	.	.	.
Cc1cc(NC(=O)CN(C)S(=O)(=O)c2ccc(-c3ccc(=O)[nH]n3)s2)ccc1Br	-13	19%	-3	.	?	.
CC(C)OC(=O)c1c(-c2ccc(C(C)C)cc2)csc1NC(=O)C1CCCO1 (stereo not drawn)	-17	-19%	-4	5.6µM*	?	?
CC(C)=CCN1CCN(Cc2c(C)nn(C)c2Cl)CC1CCO (stereo not drawn)	-16	18%	-1	8%[46.1 µM]	28%	5%[46.1 µM]
Cc1cccc(C)c1NC(=O)c1ccc(-c2ccc(Cl)cc2Cl)o1	-14	?	1	?	-24%	10µM*
Cn1c(NC(=O)c2cccnc2)nc2ccccc21	+	13%	38*	?	30%	?
CC(C)Nc1ccccc1	.	-15%	.	.	-7%	.
CCC(C)NCC(O)COCc1ccc(Cl)cc1 (stereo not drawn)	-5	?	-2	8%	-26%	-1%[46.1 µM]
CN(C)S(=O)(=O)c1ccc2c(c1)N(CC(=O)Nc1ccc(OC(F)(F)F)cc1)C(=O)CS2	.	.	.	-12%[46.1 µM]	-2%	.
CC(C)c1ccc(NC(=O)CNS(=O)(=O)c2ccc(F)cc2)cc1	6	-27%	11	.	-14%	.
O=C(CCSc1nc(-c2ccc3c(c2)OCO3)cc(C(F)(F)F)n1)NCc1ccccc1	1	?	-2	0%	-8%	?
Cc1ccc(NS(=O)(=O)c2ccc(C(=O)NCC(c3ccco3)N(C)C)cc2)cc1 (stereo not drawn)	-36	-3%	2	11%[46.1 µM]	2%	-8%[46.1 µM]
CC(=O)c1cccc(NC(=O)Nc2ccc3c(c2)OCO3)c1	88*	-19%	38*	3%[46.1 µM]	44%	?
CN(Cc1ccccc1)C(=O)c1ccc2c(c1)OCCO2	15	-6%	11	17%	60%	4%
COc1ccc(NC(=O)COc2cc(C)cc(C)c2)cc1S(=O)(=O)N1CCCCC1	.	4µM*	.	?	-29%	?
O=C(Nc1nc2ccccc2[nH]1)NC1CCCCC1	81*	-1%	46*	11µM*	-26%	?
Cn1ccc(C(=O)NC(=S)Nc2ccc([N+](=O)[O-])cc2O)n1	34	11%	28*	.	60%	.
SMILES	Shiga toxin inh	HCV inh	Cycloheximide cs	LASV entry inh	FMDV inh	MARV entry inh
Cc1ccc(S(=O)(=O)c2c(C)nn(C(C)(C)C)c2OC(=O)c2ccc(Br)o2)cc1	8	?	10	11µM*	?	?
CC(=O)Nc1ccc(OCC(O)Cn2cccn2)cc1 (stereo not drawn)	-7	8%	-3	.	8%	.
CN(Cc1ccccc1O)CC1CCCN(CCc2ccc(Cl)cc2)C1 (stereo not drawn)	-3	10µM*	-3	.	-21%	.
Nc1ccc2c(c1)Cc1cc([N+](=O)[O-])ccc1-2	67*	-15%	42*	?	21%	?
Cc1cc(C)c(C)c(S(=O)(=O)N2CCN(c3ccccn3)CC2)c1C	-1	?	-3	.	-5%	.
COc1cc(NC(=S)NCc2ccco2)cc(OC)c1OC	-5	9%	3	12%	27%	14%
CCCCCn1c(=S)[nH]c2cc(C(=O)N3CCN(C(=O)OCC)CC3)ccc2c1=O	-5	-19%	-6	.	?	-2%[46.1 µM]
Cc1ccc(N2C(=O)NC(=O)/C(=C\c3cc(C)n(-c4sc5c(c4C#N)CCCC5)c3C)C2=O)cc1	-5	-3%	-7	?	?	2.5µM*
CCOc1ccc(CCNC(=O)COC(=O)COc2ccc(Br)cc2)cc1OCC	-16	-6%	-1	-4%	-20%	10%
O=C(COC(=O)CNC(=O)C1CCCCC1)Nc1ccc(Cl)cc1F	-13	5%	-1	.	15%	24%[46.1 µM]
COC(=O)c1ccccc1NC(=O)/C=C/c1ccco1	53*	?	38*	?	24%	1%
COc1ccc(C(=O)NCCc2ccccc2)cc1OC	44*	7%	28*	.	77%	.
CC(C)Cn1c(N)c(C(=O)COC(=O)c2cc(C3CC3)nc3ccccc23)c(=O)n(C)c1=O	-6	?	-3	21µM*	32µM*	-36%
COc1cccc(-c2c(C(=O)N/N=C/c3ccc(C)o3)nnn2-c2nonc2N)c1	3	-7%	-3	.	0%	.
CCCNc1nc2c(c(=O)n(C)c(=O)n2C)n1CC(O)COc1ccccc1 (stereo not drawn)	.	.	.	3%[46.1 µM]	?	2%[46.1 µM]
CN(C)S(=O)(=O)c1ccc(NC(=O)CSc2nc3ccccc3n2-c2ccccc2)cc1	-6	?	-3	18µM*	0%	?
CC(C)c1ccc(-n2c(-c3ccccc3)c[n+]3c2CCc2ccccc2-3)cc1	-4	?	-1	3.2µM*	11µM*	?
CCCCN1CCNC[C@@H]1Cc1ccc(O)cc1	.	8%	.	.	0%	.
O=C(CCCN1CCOCC1)c1ccc2c(c1)OCCO2	76	6%	32*	1%	.	6%
COc1cccc(/C=C/C(=O)OCC(=O)c2cc(C)n(CC3CCCO3)c2C)c1OC (stereo not drawn)	-7	?	-1	.	-20%	5%
